Shiga inhibitor: A qHTS for Small Molecule Inhibitors of Shiga Toxin. Vero cells, Shiga toxin protein synthesis inhibition reporter. inhibition, % at 38.7 µM. 290,000 tested, 9.2% active; in the data active = inhibition mostly above about 28%, no sharp cut-off; inactive = mostly below about 43%; also: 0% is about no effect
TbPYK inhibitor: qHTS of Trypanosoma Brucei Inhibitors. pyruvate kinase (Trypanosoma brucei), Q57TT1. TbPYK enzyme, Kinase-Glo Plus ATP luminescence, 45 min. Potency, µM (doses to about 76.8 µM), without a hit: at the top dose activity, negative = inhibition, actives largely listed as inhibitors. 410,000 tested, 0.12% active. AID 624173, 2012; also: potency is read from the fitted curve at half-maximal effect; % is scaled to controls: 0 for no effect and ±100 for the full control effect; nearly all actives have a fitted effect of over 50% in size
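Luminescence from Kinase-Glo Plus, added after a 45-minute room-temperature reaction, served as the end-point read-out. The enzyme and substrate were preincubated with compound before ADP (130 uM final) initiated turnover. Concentration-effect curves came from normalized qHTS data.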
Giardia FBPA inh: qHTS Assay for Inhibitors of Fructose-1,6-bisphosphate Aldolase from Giardia Lamblia; purified Giardia FBPA; Potency, µM (highest dose often 59.6 µM), for the others: at the highest dose activity, negative = inhibition, usual class: inhibitors; 290,000 tested, 0.71% active; also: potency is read from the fitted curve at half-maximal effect; % is scaled to controls: 0 for no effect and ±100 for the full control effect; nearly all actives have a fitted effect of over 55% in size
Target sequence (A8B2U2 whole entry, looked up): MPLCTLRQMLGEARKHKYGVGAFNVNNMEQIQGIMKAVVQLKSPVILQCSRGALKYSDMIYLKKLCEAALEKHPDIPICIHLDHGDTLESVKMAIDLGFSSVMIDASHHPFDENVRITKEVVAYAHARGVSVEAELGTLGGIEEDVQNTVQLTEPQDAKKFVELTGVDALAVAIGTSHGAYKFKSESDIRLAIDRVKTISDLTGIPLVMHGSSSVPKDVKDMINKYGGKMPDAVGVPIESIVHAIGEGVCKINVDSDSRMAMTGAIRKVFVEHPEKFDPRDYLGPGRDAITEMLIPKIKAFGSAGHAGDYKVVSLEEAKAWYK
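Giardia FBPA (40 nM reagent) was preincubated 10 min at RT with compound (up to 57.5 uM final), then substrate plus GAPDH/TPI/NAD/arsenate coupling system with diaphorase/resazurin was added; resorufin fluorescence (525/598 nm) was read after 20 min.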
RE007 growth inh: qHTS Assay for Inhibitors of the HIV-1 protein Vpr; S. pombe RE007 Vpr strain, BacTiter-Glo ATP luminescence, 24 h; Potency, µM (doses to about 92.2 µM), for the others: at the highest dose activity change, negative = less growth, usual class: inhibitors; 360,000 tested, 0.21% active; AID 651644, 2012; active = well fitted falling curve with a large enough effect; inconclusive = small, poorly fitted or top-dose-only effect; inactive = no such curve, though single readings can be large or run the other way; also: potency is read from the fitted curve at half-maximal effect; % is scaled to controls: 0 for no effect and ±100 for the full control effect; nearly all actives have a fitted effect of over 50% in size
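Fission yeast strain RE007, carrying one chromosomally integrated HIV-1 vpr copy, was seeded at OD 0.01 in PMG+AL medium with 23 nL pinned compound. After 24 h at 30 °C and 99% humidity, viability was read by BacTiter-Glo luminescence.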
Cycloheximide cs: Cycloheximide Counterscreen for Small Molecule Inhibitors of Shiga Toxin; cell reporter, cycloheximide protein synthesis inhibition counterscreen; max response, %; 300,000 tested, 12% active; AID 2314, 2010; in the data active = max response mostly above about 13%, no sharp cut-off; inactive = mostly below about 14%; also: read at 38.3 µM for the half of the compounds with a filed dose; 0% is about no effect
LmPK inh: qHTS Assay for Inhibitors of Leishmania Mexicana Pyruvate Kinase (LmPK); Potency, µM (titrated, usually from 57.5 µM), inactives show at the top dose activity change, negative = inhibition, hits mostly inhibitors; purified LmPK, Kinase-Glo ATP luminescence, 1 h; 290,000 tested, 0.37% active; also: potency is read from the fitted curve at half-maximal effect; % is scaled to controls: 0 for no effect and ±100 for the full control effect
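In 50 mM imidazole pH 7.2 with 7 mM MgCl2, LmPK (0.1 nM) turned over PEP (0.5 mM) and ADP (0.1 mM) for 1 h at room temperature. Luciferase read-out of ATP.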
* hit, by the source's call; ? = inconclusive; / = not tested or not shown; [ ] = another dose, or the depositor's remark. The sample as a whole holds a higher share of hits than the screen did. Unless noted, calls follow the shape of the dose curve; as a rule, active = well fitted curve in the direction sought with a large enough effect; inconclusive = small, poorly fitted or top-dose-only effect, or another doubt; inactive = no such curve, though single readings can be large; an effect the other way counts as inactive or inconclusive.

SMILES | Shiga inhibitor | TbPYK inhibitor | Giardia FBPA inh | RE007 growth inh | Cycloheximide cs | LmPK inh
Cc1ccc(S(=O)(=O)NCC(=O)NCC(=O)N(C)Cc2ccc(Br)s2)cc1C | / | -14% | / | 7% | / | /
CCS(=O)(=O)N1CCC(c2nc(-c3ccc(C(F)(F)F)cc3)no2)CC1 | -17 | -12% | -1% | -10% | 0 | -3%
CC(C)(C)SCCNC(=O)/C=C/c1ccccc1 | 104* | 3% | 0% | 14% | 46* | 1%
O=C(NNC(=O)c1ccccc1Br)c1cccs1 | 65* | 2% | 3% | -4% | 26* | 4%
COc1ccc(-c2csc(C(C)(NC(C)=O)c3ccccc3)n2)cc1 (stereo not drawn) | / | 2% | / | 2% | / | /
O=C(Nc1ccc2c(c1)OCO2)N1CCN(Cc2ccco2)CC1 | 12 | -1% | 8% | -8% | 13* | -7%
CC(=O)Nc1ccc(S(=O)(=O)N(Cc2ccccc2)Cc2ccccc2)cc1 | / | -3% | / | / | / | /
Cc1nc2ccc(-c3nc4ccc(N)cc4[nH]3)cc2[nH]1 | -6 | -7% | -7% | -13% | -1 | -21%
Oc1ccc2ccccc2c1CNc1ccc(Br)cn1 | 66* | 4% | 2% | 3% | 46* | -4%
CC(=O)CCC(=O)N1CCC(n2nccc2NC(=O)c2ccccc2C)CC1 | 5 | 2% | / | 2% | 7 | -4%
Cc1nc(-c2ccc(NC(=O)c3ccco3)cc2)cs1 | 28 | -23% | 2% | ? | 11* | ?
C=CCn1c(SCC(N)=O)nc2scc(-c3ccc(C)o3)c2c1=O | 85* | -12% | -3% | 9% | 45* | -16%
COc1ccc(CCNC(=O)/C(C#N)=C/c2cccc(OCc3ccccc3)c2)cc1OC | 34 | -5% | -6% | -1% | 11 | 0%
COc1ccc(C(=O)c2c[nH]c(C(=O)NCC3CCCO3)c2)cc1 (stereo not drawn) | 28 | -7% | -2% | 4% | 21* | 3%
COCCNC(=O)C(C)OC(=O)C1=Cc2ccccc2OC1 (stereo not drawn) | 18 | -9% | 2% | 1% | 15* | -4%
COc1cccc(/C=N/NC(=O)c2ccoc2C)c1 | 57* | -10% | -5% | -11% | 42* | 13µM*
Cc1cc(C)c2c(=O)n(CC(=O)NC3CCCC3)sc2n1 | -7 | 10µM* | -16% | -13% | 10 | -5%
CCc1nnc(SCC(=O)Nc2cccc(C(F)(F)F)c2)c2cc3oc(C)cc3n12 | / | -10% | / | / | / | /
Cc1cc(-c2ccc(Br)cc2)n2nc(C)cc2n1 | / | -5% | / | -10% | / | /
COc1ccc(NC(=O)c2ccco2)cc1NC(=O)C(C)(C)Oc1ccc(Cl)cc1 | / | -8% | / | / | / | /
Nc1ccc(Cc2nc3c(ccc4ccccc43)[nH]2)cc1 | 97* | 0% | -14% | 15% | 46* | 0%
Cc1cnn(-c2cc(Oc3ccccc3)ncn2)c1 | 112* | 3% | 3% | ? | 52* | -4%
Cc1cc(=O)[nH]c(COc2ccccc2)n1 | -8 | -5% | -3% | -1% | 3 | -9%
CCN(C(=O)c1coc(=O)c2ccccc12)c1ccccc1C | / | -1% | / | / | / | /
CCCCc1nc2c(c3c1C[C@H](C)OC3)CN(C(=O)COC)CC2 | / | / | 6%[12.9 µM] | / | / | -2%[11.5 µM]
SMILES | Shiga inhibitor | TbPYK inhibitor | Giardia FBPA inh | RE007 growth inh | Cycloheximide cs | LmPK inh
O=C(Nc1ccc(NC(=S)NC(=O)c2ccco2)cc1)c1ccccc1 | 25 | 1% | -8% | -7% | 1 | 0%
Cc1cc(C(=O)NNc2c(Cl)cccc2Cl)no1 | -10 | 1% | -8% | 8% | 6 | 6%
O=C(O)c1cccc(NC(=S)NC(=O)c2ccc(-c3ccc(Cl)cc3)o2)c1 | 100* | -8% | -7% | -13% | 21 | 2%
COC(=O)c1ccc(N2C(=O)CC(SCCN)C2=O)cc1 (stereo not drawn) | 54* | 1% | -8% | -11% | 42* | -3%
Cc1ccc(C(=O)/C=C/Nc2ccccc2C(N)=O)cc1 | 24 | 11% | -3% | ? | 19* | ?
Cc1ccc2sc(NC(=O)CSc3nc(C)cc(C)c3C#N)nc2c1 | 78* | 7% | -1% | -8% | 47* | -2%
C/C=C(\C)c1nnc(NC(=O)C(C)C)s1 | 13 | 0% | 2% | -4% | 19* | -1%
Cc1ccc(N=C2NC(=O)S/C2=C\c2ccco2)cc1 | 49* | 8% | -19% | 3% | 18* | -7%
O=S1(=O)C=C(Oc2ccc(F)cc2)c2ccccc21 | 27* | 7% | 21% | 2% | 11* | 3%
O=C1OC(Cc2ccccn2)C(O)=C1C1=NCCCN1 (stereo not drawn) | 81* | -1% | 6% | -5% | 28* | -4%
COc1c(C)cccc1C(=O)Nc1ccc(N2CCN(S(C)(=O)=O)CC2)cc1 | 96* | 2% | -3% | 3% | 35* | 0%
CCC(O)c1cc2c(cc1NC(=O)c1ccc(C)cc1)OCCO2 (stereo not drawn) | 34 | -2% | -6% | 2% | 17 | -5%
O=C1C2CCCCN2C(=O)N1CCCCN1CCN(c2cccc(Br)c2)CC1 (stereo not drawn) | -5 | -2% | -19% | -13% | -3 | -1%
Cn1cc(C(=O)c2ccccc2)cc1-c1nc2ccccc2n1C | 31 | -2% | -2% | -3% | 13* | 5%
Cc1csc(NC(=O)CSc2nc(C)cs2)n1 | 25 | 3% | 1% | -2% | 17* | 0%
Cc1ccc(Cl)cc1-c1cc(C(=O)NCc2cc(C(F)(F)F)cc(C(F)(F)F)c2)[nH]n1 | / | -6% | / | -7% | / | /
CCc1ccc(N2CC(C(=O)Nc3ccc4c(c3)OCCO4)CC2=O)cc1 (stereo not drawn) | 82* | 2% | 6% | -5% | 31* | 7%
CN(C)S(=O)(=O)c1cccc(C(=O)Nc2ccccc2[N+](=O)[O-])c1 | 51* | 10% | 1% | 4% | 18* | 1%
Cc1ccc2cc(C)c(N3CCN(c4ccccn4)CC3)nc2c1 | 51* | 2% | 0% | ? | 28 | -4%
CCn1cc(C(=O)Nc2ccccc2C(=O)OC)cn1 | / | -2% | / | -18% | / | /
O=C(N/N=C/c1cccc(Oc2ccccc2)c1)c1cc[n+]([O-])cc1 | 13 | 3% | -4% | 2% | 2 | 2%
O=C(NNc1ccc(C2CCCCC2)cc1)C(O)(c1ccccc1)c1cccs1 (stereo not drawn) | 37 | -4% | -8% | 18% | 16* | 3%
COc1ccc(C(=O)Nc2cccc(C(=O)NCc3ccccc3)c2)cc1 | 16 | -1% | -1% | 2% | 18 | 0%

From PubChem
